Hits are enriched below; roughly 2.1% of the tested compounds scored in any of these assays.
APP transl inh: APP translation inhibition | SH-SY5Y APP 5'UTR-luciferase reporter, luminescence | inhibition, % at 2 µM | 0.82% of 190,000 active | AID 1285;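 active = inhibition above a set limit, derived from the sample mean plus 3 SD, cut at about 45% in these data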
BaF3 tox: reduces parental Ba/F3 cell viability, JAK2V617F counter-screen. CellTiter-Glo ATP luminescence. 1.1% of 220,000 active. inhibition, % at 5.6 µM;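 active = inhibition above a per-campaign cutoff, the mean inhibition of all tested compounds plus 3 SD, cut at about 27% in these data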
Ba/F3 V617F tox: loss of viability in JAK2V617F-driven Ba/F3 cells; 1.1% of 220,000 active; inhibition, % at 5.6 µM; Ba/F3 EpoR-JAK2V617F viability, ATP luminescence; AID 1446;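 active = inhibition above the campaign mean plus 3 SD over all tested compounds, cut at about 24% in these data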;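 note: cytokine-independent growth of Ba/F3 cells driven by EpoR plus mutant JAK2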
KLF5 inhibitor: suppresses KLF5 promoter-driven expression; DLD-1 KLF5 promoter-luciferase reporter, luminescence; inhibition, % at 5 µM; 0.23% of 290,000 active;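 active = inhibition above a per-plate limit of that plate's mean compound inhibition plus 3 SD, cut at about 60% in these data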;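 note: higher means less KLF5 promoter-driven luciferase light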
aSyn 5UTR inh: 5' untranslated region of α-synuclein, MLPCN primary screen; alpha-synuclein 5'UTR reporter, inhibitor activity; inhibition, % (tested at 7.5 µM); 0.82% of 300,000 active; AID 1813; in the data active = inhibition above about 60%;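 note: H4 neuroglioblastoma cells stably carrying SNCA 5'UTR luciferase fusion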
IEC-6 tox: counter-screen for KLF5 inhibitors: cytotoxicity in IEC-6 cells; IEC-6 cytotoxicity, luminescence viability; inhibition, % at 5 µM; 0.78% of 290,000 active; AID 1825
IEC-6 tox confirm: IEC-6 cytotoxicity, confirmation assay; shares compounds with IEC-6 tox; IEC-6 rat intestinal epithelial viability, luminescence; inhibition, % at 5 µM; 63% of 1,900 active
Large screens that a line does not name were inactive (follow-up assays come after a bar, where shown). Cut-off read from the data, not from the text of the source, unless noted: active = inhibition above about 22%; inactive = the rest.

COc1ccc2c(c1)C(C)=CC(C)(C)N2S(=O)(=O)c1ccc(Br)cc1	APP transl inh 93.1, BaF3 tox 69.4, Ba/F3 V617F tox 73.7, IEC-6 tox 68.1 | IEC-6 tox confirm 57.0
Cc1cccc2cc(/C=N/Nc3ccc(C(=O)O)cc3)c(Cl)nc12	IEC-6 tox 27 (no result: APP transl inh) | IEC-6 tox confirm 48
Cc1cc(NC(c2ccc(Cl)cc2)c2ccc3cccnc3c2O)no1 (configuration not stated)	APP transl inh 79.4, BaF3 tox 55.1, aSyn 5UTR inh 84.9, IEC-6 tox 39.3 | IEC-6 tox confirm 72.0
CC(=O)c1cnc(Nc2nc(C)c3ccc(C)cc3n2)nc1C	none
CC(=O)Oc1ccc(N(C(C)=O)S(=O)(=O)c2cccs2)c2ccccc12	none
CC1=C(C(=O)OCCC(C)C)C(c2ccc3c(c2)OCO3)NC(=O)N1 (configuration not stated)	none (no result: APP transl inh, BaF3 tox, Ba/F3 V617F tox)
Cc1ccccc1OCCn1c(=S)[nH]c2c(N)ncnc21	none (no result: APP transl inh, BaF3 tox, Ba/F3 V617F tox)
CCCNc1nc(-c2ccccc2)c(C(=O)OCC)cc1C#N	APP transl inh 82, BaF3 tox 58, Ba/F3 V617F tox 59, aSyn 5UTR inh 94, IEC-6 tox 46 | IEC-6 tox confirm 75
CCOc1cc(/C=C2\CN(CC)C/C(=C\c3ccc(O)c(OCC)c3)C2=O)ccc1O	aSyn 5UTR inh 102.4, IEC-6 tox 73.6 (no result: APP transl inh, BaF3 tox, Ba/F3 V617F tox) | IEC-6 tox confirm 23.5
COc1cc2c(cc1OC)C(C)N(C(=O)c1cc(Cl)nc(Cl)c1)CC2 (configuration not stated)	IEC-6 tox 39 (no result: APP transl inh, BaF3 tox, Ba/F3 V617F tox) | IEC-6 tox confirm inactive
O=C(CSc1nnc(COc2ccc(Cl)cc2)o1)N1CCCC1	none (no result: APP transl inh, BaF3 tox, Ba/F3 V617F tox)
CCC(CC)c1nnc(NC(=O)c2ccc3ccccc3n2)s1	IEC-6 tox 35 | IEC-6 tox confirm inactive
CCN(CC)c1ccc(/C=N/NC(=O)c2cnccn2)cc1	APP transl inh 73.7, BaF3 tox 73.5, Ba/F3 V617F tox 78.2, IEC-6 tox 43.4 | IEC-6 tox confirm 55.9
COc1cc(OC)cc(C(=O)N2CC(=O)Nc3ccccc32)c1	IEC-6 tox 74.2 (no result: APP transl inh, BaF3 tox, Ba/F3 V617F tox) | IEC-6 tox confirm 55.9
O=C(Nc1nc(-c2ccccn2)cs1)c1ccc(S(=O)(=O)N2CCCCC2)cc1	BaF3 tox 56, Ba/F3 V617F tox 55, IEC-6 tox 50 (no result: APP transl inh) | IEC-6 tox confirm 54
Nc1ccc(S(=O)(=O)NC(Cc2ccccc2)C(=O)O)cc1 (configuration not stated)	none (no result: APP transl inh, BaF3 tox, Ba/F3 V617F tox)
CCOc1ccc(NC(=O)c2cccc3ccccc23)cc1	IEC-6 tox 22 (no result: APP transl inh, BaF3 tox, Ba/F3 V617F tox) | IEC-6 tox confirm inactive
Cc1ccc(-n2nc3c(N4CCC(C(=O)NCCc5ccccc5C)CC4)nnc(C)c3c2C)cc1	aSyn 5UTR inh 71.7, IEC-6 tox 22.6 (no result: APP transl inh, BaF3 tox, Ba/F3 V617F tox) | IEC-6 tox confirm 34.2
CN(CC(=O)Nc1cccc(F)c1)C(=O)c1cccc(S(=O)(=O)N2CC3(C)CC2CC(C)(C)C3)c1 (configuration not stated)	none (no result: APP transl inh, BaF3 tox, Ba/F3 V617F tox, KLF5 inhibitor, IEC-6 tox)
O=C(NNC(=S)Nc1ccc(F)cc1)c1ccccc1OC(F)F	none
CCC1CCCCN1CCCNC(=O)c1cc2c(=O)oc3ccc(C)cc3c2s1 (configuration not stated)	none (no result: APP transl inh, BaF3 tox, Ba/F3 V617F tox)
CC(NCC(=O)NC(=O)NC1CCCC1)c1ccc(Cl)cc1Cl (configuration not stated)	none (no result: APP transl inh, BaF3 tox, Ba/F3 V617F tox, KLF5 inhibitor, IEC-6 tox)
COc1ccc(C2=NOC(COc3ccc4c(C)cc(=O)oc4c3)C2)c(OC)c1 (configuration not stated)	APP transl inh 73, BaF3 tox 70, Ba/F3 V617F tox 78, aSyn 5UTR inh 83, IEC-6 tox 60 | IEC-6 tox confirm 56
COc1cc(/C=C2\CCC/C(=C\c3ccc(O)c(OC)c3)C2=O)ccc1O	none (no result: APP transl inh, BaF3 tox, Ba/F3 V617F tox)
CCn1c(SCC(=O)Nc2nncs2)nnc1C(C)NC(=O)c1ccccc1Br (configuration not stated)	none (no result: APP transl inh, BaF3 tox, Ba/F3 V617F tox)
COc1cc(C(=O)NCCOc2cc(C)cc(C)c2)cc(OC)c1OC	IEC-6 tox 62 (no result: APP transl inh, BaF3 tox, Ba/F3 V617F tox) | IEC-6 tox confirm 42
NNC(=O)c1cc2sccc2s1	BaF3 tox 78, Ba/F3 V617F tox 80, IEC-6 tox 63 (no result: APP transl inh) | IEC-6 tox confirm inactive
CCNC(=S)NNC(=O)c1cccn(Cc2ccc(Cl)cc2Cl)c1=O	none
COc1cccc(C(=O)COc2ccc3c(C)cc(=O)oc3c2)c1	IEC-6 tox 28 (no result: APP transl inh, BaF3 tox, Ba/F3 V617F tox) | IEC-6 tox confirm inactive
O=C(N/N=C/c1ccc2c(c1)OCO2)c1cccc(NC(=O)c2ccccc2Cl)c1	IEC-6 tox 36 (no result: APP transl inh, BaF3 tox, Ba/F3 V617F tox) | IEC-6 tox confirm inactive
Cc1c(C(=O)O)sc2[nH]c(=O)n(Cc3ccccc3)c(=O)c12	none (no result: APP transl inh, BaF3 tox, Ba/F3 V617F tox)
Cc1onc(-c2ccccc2)c1C(=O)Nc1cc(C(F)(F)F)ccc1N1CCOCC1	APP transl inh 70, BaF3 tox 81, Ba/F3 V617F tox 84, IEC-6 tox 77 | IEC-6 tox confirm 50
CC(C)C[C@H](N)c1nnc(S(=O)(=O)Cc2cccc(F)c2)o1	none
COc1ccc(/C(C)=N/NC(=S)NCCc2ccccc2)c(O)c1	IEC-6 tox 40 (no result: APP transl inh, BaF3 tox, Ba/F3 V617F tox) | IEC-6 tox confirm inactive
CC(C)c1ccc(OCC(=O)Nc2c3c(nn2C(C)(C)C)CS(=O)(=O)C3)cc1	none (no result: APP transl inh, BaF3 tox, Ba/F3 V617F tox, KLF5 inhibitor, IEC-6 tox)
O=C1OC/C(=C(/O)c2ccc(Cl)cc2)C1=O	none (no result: APP transl inh, BaF3 tox, Ba/F3 V617F tox)
CCCOc1ccc(CNC(=S)Nc2ccccc2)cc1Cl	none (no result: APP transl inh, BaF3 tox, Ba/F3 V617F tox)
CCC1CCCCN1C(=O)COc1ccc(N(C)S(=O)(=O)c2ccc(C)cc2)cc1 (configuration not stated)	none (no result: APP transl inh, BaF3 tox, Ba/F3 V617F tox)
O=C(Cc1ccc(-n2cccc2)cc1)NCc1ccccc1Cl	IEC-6 tox 29 | IEC-6 tox confirm 32
NC(=S)N/N=C/c1ccc(C(F)(F)F)cc1	BaF3 tox 35, Ba/F3 V617F tox 66, IEC-6 tox 39 | IEC-6 tox confirm inactive
O=C(NCCCN1CCOCC1)C(=O)N/N=C/c1c(Cl)cccc1Cl	none
COc1cc2c(cc1OC)C(COc1ccc(F)cc1)N(C(C)=O)CC2 (configuration not stated)	none (no result: APP transl inh, BaF3 tox, Ba/F3 V617F tox)
CN(C)CCNC(=O)c1cc2c(s1)-c1ccc(Cl)cc1SC2	aSyn 5UTR inh 100, IEC-6 tox 101 (no result: APP transl inh, BaF3 tox, Ba/F3 V617F tox) | IEC-6 tox confirm 28
S=C(Nc1ccc(Cl)cc1)c1nc2ccccc2s1	none
CC(=O)Nc1ccc(C(=O)OCCC(C)C)cc1	IEC-6 tox 25.2 | IEC-6 tox confirm 22.6
O=[N+]([O-])c1cc([N+](=O)[O-])c2oc(-c3ccccc3)c(Br)c2c1O	IEC-6 tox 28.6 (no result: APP transl inh, BaF3 tox, Ba/F3 V617F tox) | IEC-6 tox confirm inactive
CC(=O)c1ccc(Nc2cc(C)nc3c(C)cccc23)cc1	APP transl inh 87.2, BaF3 tox 76.5, Ba/F3 V617F tox 76.6, IEC-6 tox 80.6 | IEC-6 tox confirm 59.7
CC1=[N+](C)c2c(ccc3cccnc23)C1(C)C	BaF3 tox 62.6, Ba/F3 V617F tox 72.0, IEC-6 tox 26.5 (no result: aSyn 5UTR inh) | IEC-6 tox confirm 33.1
Cc1cc2ncn(CCOc3ccccc3)c2cc1C	none
CCC(CC)C(=O)c1c[nH]c(C(=O)NN)c1	APP transl inh 88, IEC-6 tox 30 | IEC-6 tox confirm inactive
COc1cc([C@@H]2c3cc4c(cc3[C@@H](O[C@@H]3O[C@@H]5CO[C@@H](C)O[C@H]5[C@H](O)[C@H]3O)[C@H]3COC(=O)[C@H]23)OCO4)cc(OC)c1O	none (no result: APP transl inh, BaF3 tox, Ba/F3 V617F tox, KLF5 inhibitor, IEC-6 tox)
Cc1ccc(-c2nc3cc(N)ccc3o2)cc1Br	none (no result: APP transl inh, BaF3 tox, Ba/F3 V617F tox)
N#C/C(=C\c1cc(Br)ccc1F)C(=O)NC1CC1	none (no result: APP transl inh, BaF3 tox, Ba/F3 V617F tox)
CCOC(=O)c1ccc(N2CCOCC2)c(NC(=O)c2c(-c3ccccc3)noc2C)c1	BaF3 tox 54, Ba/F3 V617F tox 75, IEC-6 tox 61 (no result: APP transl inh) | IEC-6 tox confirm 50
Cc1ccc(C(=O)C(C)OC(=O)Cn2c(C)csc2=O)cc1 (configuration not stated)	none (no result: APP transl inh, BaF3 tox, Ba/F3 V617F tox)
CC(=O)n1c2ccccc2c2ccccc21	none
COc1ccc2nc(NC(=O)CSc3nccc(C)n3)sc2c1	none
